Assay outcomes: PubChem, National Center for Advancing Translational Sciences (NCATS)
A selection: hits, their analogues and other compounds. The true share with any hit is near 11%.
IL1B secr inh = inhibitors of inflammasome signaling (IL-1 beta secretion); THP-1 LPS/ATP IL-1B secretion, AlphaLISA, 16 h; active compounds read low; activity change, % at 57.5 µM; hit rate 4.7% among 360,000; in the data active means activity change below about -50%; inconclusive means mostly about -30% to -49%; further: on the % scale 0 is the no-effect control and ±100 the full control effect
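THP-1 cells pretreated 1 hr with compounds (up to 57.5 uM final), then stimulated with LPS (250 ng/mL final) plus ATP (1.25 mM final); secreted IL-1B measured by AlphaLISA after 16 hr, decreased signal indicating inhibition.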
RORgamma inh = blocks mouse ROR gamma transcriptional activity; Potency, µM (doses to about 53.6 µM), for the others: top-dose activity change, negative = inhibition, most hits filed as inhibitors; AID 2551; hit rate 5.4% among 310,000; Drosophila S2 Gal4-RORgamma UAS-luciferase reporter, 20 h; P51450; further: potency means the concentration at half of the fitted maximal effect; on the % scale 0 is the no-effect control and ±100 the full control effect; nearly all actives have a fitted effect of over 60% in size
Target sequence (P51450 whole entry, looked up, the tested form may be a part): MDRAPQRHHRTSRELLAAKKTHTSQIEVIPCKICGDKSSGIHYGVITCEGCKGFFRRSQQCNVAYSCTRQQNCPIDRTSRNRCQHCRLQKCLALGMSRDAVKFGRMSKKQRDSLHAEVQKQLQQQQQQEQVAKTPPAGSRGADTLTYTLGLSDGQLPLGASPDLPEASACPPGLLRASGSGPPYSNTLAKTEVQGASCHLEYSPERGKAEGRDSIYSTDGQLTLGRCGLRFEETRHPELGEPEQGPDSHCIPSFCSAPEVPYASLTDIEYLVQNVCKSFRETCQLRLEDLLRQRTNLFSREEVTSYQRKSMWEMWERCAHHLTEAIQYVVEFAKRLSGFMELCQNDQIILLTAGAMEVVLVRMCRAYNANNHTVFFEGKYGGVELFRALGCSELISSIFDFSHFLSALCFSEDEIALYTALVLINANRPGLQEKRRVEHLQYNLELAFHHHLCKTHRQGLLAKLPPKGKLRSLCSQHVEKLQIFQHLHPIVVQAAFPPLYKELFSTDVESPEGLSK
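A Gal4/UAS one-hybrid system in insect cells: metallothionein-promoter Gal4–ROR gamma fusion plus Photinus luciferase reporter. Copper sulfate 700 uM final, 20 hr ambient incubation, luminescent detection after 10 min with reagent.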
MCF10A rerep = inducers of DNA re-replication in MCF 10A breast cells | hit rate 2.9% among 350,000 | Potency, µM (top dose mostly 46.1 µM), for inactives: at the top dose activity, positive = re-replication, actives largely listed as activators | MCF 10A DNA re-replication, Hoechst nuclear intensity, 48 h; further: potency means the concentration at half of the fitted maximal effect; % of control where 0% means no effect; nearly all actives have a fitted effect of over 50% in size
SW480 rerep = induces DNA re-replication in SW480 colon adenocarcinoma cells; SW480 DNA re-replication, Hoechst DNA content imaging, 48 h; Potency, µM (doses to about 46.1 µM), inactives show at the highest dose re-replication activation, actives largely listed as activators; hit rate 1.8% among 340,000; AID 624297; further: potency means the concentration at half of the fitted maximal effect; % of control where 0% means no effect; nearly all actives have a fitted effect of over 55% in size
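Image-based DNA-content assay: after two days of treatment, nuclei were labelled with the DNA dye Hoechst and imaged, and hits were compounds raising the count of nuclei showing high fluorescence intensity.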
VP16 counter = Gal4-VP16 reporter inhibition counter-screen. Drosophila S2 Gal4-VP16 UAS-luciferase, luminescence, 20 h. hit rate 3.5% among 310,000. Potency, µM (doses to about 53.6 µM), inactives show at the highest dose activity, negative = inhibition, most hits filed as inhibitors;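 further: Gal4-VP16 expression switched on by copper sulfate through the metallothionein promoter; potency means the concentration at half of the fitted maximal effect; on the % scale 0 is the no-effect control and ±100 the full control effect; nearly all actives have a fitted effect of over 50% in size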
* marks the source's active call; other numbers are inactive results; ? = inconclusive; . = no result given; ! = not confirmed by another sample; [ ] = another dose, or the depositor's remark. Unless noted, the call rests on the fitted dose curve; in most records, active means well fitted curve in the direction sought with a large enough effect; inconclusive means small, poorly fitted or top-dose-only effect, or another doubt; inactive means no such curve, though single readings can be large; an effect the other way counts as inactive or inconclusive.

SMILES | IL1B secr inh | RORgamma inh | MCF10A rerep | SW480 rerep | VP16 counter
N#CC(C#N)=Cc1cc(O)c(O)c(O)c1 | . | ? | -7% | 4% | 6%
CCN(CC)c1ccc(N=Cc2c(O)n(Cc3ccccc3)c(=O)[nH]c2=O)cc1 | 25 | -3% | ? | 0.52µM*! | -17%
O=C1/C(=C\c2ccc([N+](=O)[O-])cc2)N2CCC1CC2 | -64* | 20% | ? | 0% | -14%
O=c1[nH]c(=O)n(Cl)c(=O)n1Cl | . | -13%[10 µM] | 1% | 0% | 0%
CC(Cc1ccc(C(C)(C)C)cc1)CN1CC(C)OC(C)C1 (centres undefined) | . | -7% | . | . | -17%
O=C(O)Cc1cccnc1C(=O)O | . | -7% | . | . | -7%
Cc1ccc(-c2n[nH]c(=S)n2-c2ccccc2)cc1 | 16 | ? | 0% | -2% | ?
CCCCC(C#N)(Cn1cncn1)c1ccc(Cl)cc1 (centres undefined) | . | 31% | . | . | 0%
CCN(CC)c1ccccc1 | 31 | 15% | ? | ? | 8%
O=P(O)(O)Oc1ccccc1P(=O)(c1ccccc1)c1ccccc1 | 48 | 42% | -10% | -10% | -8%
O=C(CCl)Nc1nccs1 | -62* | ? | ? | 16µM* | 13µM*
CN(C)c1ccc(NC(=O)CN2C(=O)CN=C(c3ccccc3)c3ccccc32)cc1 | ? | 19% | ? | -5% | 3%
COCCCOc1ccnc(CS(=O)c2nc3ccccc3[nH]2)c1C (centres undefined) | 17 | -13% | -2% | -34% | -3%
CC(C)(C)NCC1(CO)SC(N)=NC1=O (centres undefined) | -4 | -8% | 21µM* | ? | 2%
Cc1ccc(NC(=O)CN2C(=O)CN=C(c3ccccc3)c3cc(Cl)ccc32)cc1 | -66* | -14% | ? | 15% | -5%
CN1CCc2cc3c(cc2[C@@H]1[C@@H]1OC(=O)c2c1ccc1c2OCO1)OCO3 | . | 5%[16.9 µM] | . | . | 0%[17 µM]
CC(=O)OC1C[C@H](O[C@@H]2C(O)C[C@H](O[C@@H]3C(O)C[C@@H](OC4CC[C@]5(C)C(CCC6C5CC(O)[C@@]5(C)C(C7=CC(=O)OC7)CC[C@@]65O)C4)OC3C)OC2C)O[C@H](C)[C@H]1O[C@H]1OC(CO)C(O)C(O)C1O (some centres undefined) | . | -41% | 0.12µM* | ? | -2%
C=CCN1C(=O)/C(=C/c2cccs2)C(=O)NC1=S | -104* | -80% | ? | ? | ?
CCC1CN2CCc3cc(OC)c(OC)cc3C2CC1CC1NCCc2cc(OC)c(OC)cc21 (centres undefined) | . | 6.3µM* | . | . | 7.1µM*
COc1cc([C@@H]2c3cc4c(cc3[C@@H](OC)[C@H]3COC(=O)[C@H]23)OCO4)cc(OC)c1O | 71 | 14% | ? | 5.2µM* | -15%
O=C(CN1CC=C(c2ccccc2)CC1)Nc1c(Cl)cccc1Cl | -16 | -11% | 14% | -5% | -4%
CC(=O)C1C(N2CC2)CC2C3CC=C4CC(O)CCC4(C)C3CCC21C (centres undefined) | -51* | . | 4.6µM* | 23µM* | .
Oc1ccc(Cl)cc1Cl | . | -13% | . | . | 2%
CC(=O)O[C@H]1C(=O)[C@@]2(C)C([C@H](OC(=O)c3ccccc3)[C@]3(O)C[C@H](OC(=O)[C@H](O)[C@@H](NC(=O)c4ccccc4)c4ccccc4)C(C)=C1C3(C)C)[C@]1(OC(C)=O)CO[C@@H]1C[C@@H]2OC(=O)[C@H](C)NC(=O)c1ccc(-c2c3ccc(=O)cc-3oc3cc(O)ccc23)c(C(=O)O)c1 (some centres undefined) | . | -4%[10 µM] | . | . | -6%[10 µM]
COc1c(C)cc(C(=O)C2CCCN(Cc3cccc(C)n3)C2)cc1C (centres undefined) | 19 | 2.2µM* | 27% | -117% | 13µM*
O=c1c2ccccc2[nH]c(=S)n1-c1ccc2c(c1)OCO2 | -4 | 2.8µM* | 6% | -1% | 10µM*
S=C=Nc1cccc2ccccc12 | . | 6.3µM* | . | . | 13µM*
Cc1nn(Cc2ccccc2Cl)c(Cl)c1C(=O)O | 18 | -4% | -4% | 3% | 0%
C=CCN1C(=O)NC(=O)/C(=C\c2ccc(-c3ccccc3[N+](=O)[O-])o2)C1=O | -100* | 9% | ? | -7% | -18%
COc1ccc2c(c1)C(c1ccc(N(CCCl)CCCl)cc1)=NCC2 | -90* | . | 13µM* | ? | .
